Reference: PubChem BioAssay (Tox21)
Records with an inconclusive call do not appear. Entries that show only a call come without a potency. Active and inactive are the calls of the source. Unless noted, the call rests on the fitted dose curve; in most records, active means well fitted curve in the direction sought with a large enough effect in the repeat runs; inconclusive means weak or mixed curves; inactive means no such curve, though single readings can be large; an effect the other way counts as inactive or inconclusive.

Experiments:
[1] = A CellTox Green Cytotoxicity Assay to monitor cytotoxicity in HepG2 cells - 0 hour (AID 1224882); further: nearly all actives have a fitted effect of over 35% in size
Summary of the method: (§1)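 Read-out is fluorescence of a cyanine dye excluded from live cells that stains DNA of dead HepG2 cells, with signal proportional to cytotoxicity. Plates were read at 0, 8, 16, 24, 32 and 40 h after compound addition.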

[2] = A CellTox Green Cytotoxicity Assay to monitor cytotoxicity in HEK293 cells - 8 hour (AID 1224884); further: nearly all actives have a fitted effect of over 35% in size
Summary of the method: (§2)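 Nonlytic real-time cytotoxicity: HEK293 + CellTox Green reagent plated, 5 h preincubation, pintool compound addition (23 nL in DMSO), 37 C for 40 h, fluorescence measured at successive time points.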

[3] = qHTS RealTime-Glo MT Cell Viability Assay in HEK293 cells - 24 hour (AID 1224886); further: nearly all actives have a fitted effect of over 50% in size; further: potency means the concentration at half of the fitted maximal effect
Summary of the method: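 Tox21 10K qHTS, HEK293, 600 cells/well, RealTime-Glo reagent co-dispensed with cells; 5 h preincubation, compound by pintool, 37 C, luminescence at 0–40 h.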

[4] = qHTS RealTime-Glo MT Cell Viability Assay in HEK293 cells - 8 hour (AID 1224887); further: nearly all actives have a fitted effect of over 50% in size; further: potency means the concentration at half of the fitted maximal effect
Summary of the method: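 Cells were seeded together with NanoLuc luciferase and a prosubstrate that viable cells reduce to a luciferase substrate. After a 5 h incubation at 37 C/5% CO2, compounds were added and luminescence was measured repeatedly during 40 h of treatment.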

[5] = A CellTox Green Cytotoxicity Assay to monitor cytotoxicity in HEK293 cells - 16 hour (AID 1224888); further: nearly all actives have a fitted effect of over 35% in size
Summary of the method: as §2

[6] = qHTS RealTime-Glo MT Cell Viability Assay in HepG2 cells - 0 hour (AID 1224889); further: nearly all actives have a fitted effect of over 50% in size
Summary of the method: (§3)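 Cells + NanoLuc/prosubstrate dispensed (600 cells/well) → 5 h at 37 C/5% CO2 → compounds in DMSO transferred → 40 h incubation at 37 C, luminescence read at 0, 8, 16, 24, 32, 40 h.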

[7] = qHTS assay to identify small molecule antagonists of the estrogen receptor alpha (ER-alpha) signaling pathway using the BG1 cell line in the presence of 0.1 nM 17-beta-estradiol - cell viability counter screen (AID 1259241); further: nearly all actives have a fitted effect of over 40% in size
Summary of the method: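 Cells were plated and left 24 hr, compounds in DMSO were pinned in, 17beta-estradiol was added to 0.1 nM final, and after 22 hr CellTiter-Fluor reagent was added for 30 min before fluorescence was read.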

[8] = qHTS assay to identify small molecule antagonists of the androgen receptor (AR) signaling pathway using the MDA cell line in the presence of 0.5 nM R1881 - cell viability counter screen (AID 1259242); further: nearly all actives have a fitted effect of over 45% in size
Summary of the method: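 Counter screen for cytotoxicity run in the same wells as the AR antagonist reporter screen: MDA-kb2 cells were treated 16 hr with test compounds and 0.5 nM R1881, then live-cell protease activity was measured by fluorescence.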

[9] = qHTS assay to identify small molecule HDAC inhibitors (AID 1259364); further: top concentration of the series differs between compounds; nearly all actives have a fitted effect of over 45% in size
Summary of the method: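 Luminescence from a cell-permeant luminogenic class I/II HDAC substrate reports endogenous deacetylase activity in intact HCT-116 cells treated with compounds for 2 h.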

[10] = qHTS assay to identify small molecule HDAC inhibitors - cell viability counter screen (AID 1259365); further: series mostly up to about 92 µM; nearly all actives have a fitted effect of over 50% in size
Summary of the method: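 Counter screen in wild-type HCT-116 cells: compounds dissolved in DMSO are pin-transferred onto overnight-plated cells and left 2hr at 37C. ATP-based CellTiter-Glo luminescence then measures viable cells.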

[11] = qHTS assay to identify small molecule agonists of the sonic hedgehog signaling (Shh) pathway - cell viability counter screen (AID 1259366); further: nearly all actives have a fitted effect of over 50% in size
Summary of the method: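 Cells are plated at 2,000 per well and left 4hr at 37C, 5% CO2 before compound addition. After 23hr of treatment, CellTiter-Fluor reagent is added for 1hr at 37C and fluorescence is measured.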

[12] = qHTS assay to identify small molecule antagonists of the sonic hedgehog signaling (Shh) pathway - cell viability counter screen (AID 1259367); further: nearly all actives have a fitted effect of over 55% in size
Summary of the method: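 NIH/3T3-derived Gli1-Luc reporter cells (2,000 per well) rested 4 hr at 37 C, then received DMSO compounds plus conditioned medium. After 23 hr of treatment, CellTiter-Fluor was added for 1 hr at 37C and fluorescence read.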

[13] = qHTS assay to identify small molecule agonists of the sonic hedgehog signaling (Shh) pathway (AID 1259368; calls by dose curve;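 further: NIH/3T3-derived 3T3Gli1-Luc cells carrying a stable Gli1-driven firefly luciferase reporter; series mostly up to about 92 µM; nearly all actives have a fitted effect of over 15% in size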)
Summary of the method: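 3T3Gli1-Luc (NIH/3T3 clone, stable Gli1-Luc); 4 hr pre-incubation, then cpd in DMSO 24 hr, 37 C/5% CO2; luciferase reagent 30 min RT; luminescence.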

[14] = A CellTox Green Cytotoxicity Assay to monitor cytotoxicity in HepG2 cells - 32 hour (AID 1224883); further: nearly all actives have a fitted effect of over 50% in size
Summary of the method: as §1

[15] = qHTS RealTime-Glo MT Cell Viability Assay in HepG2 cells - 16 hour (AID 1224885); further: nearly all actives have a fitted effect of over 50% in size
Summary of the method: as §3

[16] = A CellTox Green Cytotoxicity Assay to monitor cytotoxicity in HepG2 cells - 8 hour (AID 1224890); further: nearly all actives have a fitted effect of over 45% in size
Summary of the method: as §1

[17] = target: Estrogen receptor (Homo sapiens) (UniProt P03372); assay: qHTS assay to identify small molecule antagonists of the estrogen receptor alpha (ER-alpha) signaling pathway using the BG1 cell line in the presence of 0.1 nM 17-beta-estradiol (AID 1259244); further: nearly all actives have a fitted effect of over 50% in size
Summary of the method: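 Cells: VM7Luc4E2, endogenous ER-alpha, 4x ERE-luc stable. Pre-culture 5 d, phenol red-free, charcoal-stripped FBS. Plated 24 h, compound + E2 0.1 nM final, 22 h 37C/5% CO2. Readout ONE-Glo luminescence.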

[18] = qHTS assay to identify small molecule phospholipidosis (PLD) inducers (AID 1259344; active means well fitted curve in the direction sought with a large enough effect; an effect the other way counts as inactive or inconclusive)
Summary of the method: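 HepG2 cells on collagen I, attached 4 h at 37 C, were co-treated with compound and LipidTOX Red dye for 24 h at 37 C, then fixed with paraformaldehyde plus Hoechst 33342 and imaged by high-content microscopy for phospholipid accumulation.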

[19] = target: Androgen receptor (Homo sapiens) (UniProt P10275); assay: qHTS assay to identify small molecule antagonists of the androgen receptor (AR) signaling pathway using the MDA cell line in the presence of 0.5 nM R1881 (AID 1259243); further: nearly all actives have a fitted effect of over 50% in size
Summary of the method: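 Luciferase luminescence is the read-out: compounds are tested for suppressing 0.5 nM R1881-driven MMTV reporter activity in MDA-kb2 cells after 16 hr at 37C.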

Estrogen receptor (Homo sapiens), sequence (P03372 whole entry, looked up): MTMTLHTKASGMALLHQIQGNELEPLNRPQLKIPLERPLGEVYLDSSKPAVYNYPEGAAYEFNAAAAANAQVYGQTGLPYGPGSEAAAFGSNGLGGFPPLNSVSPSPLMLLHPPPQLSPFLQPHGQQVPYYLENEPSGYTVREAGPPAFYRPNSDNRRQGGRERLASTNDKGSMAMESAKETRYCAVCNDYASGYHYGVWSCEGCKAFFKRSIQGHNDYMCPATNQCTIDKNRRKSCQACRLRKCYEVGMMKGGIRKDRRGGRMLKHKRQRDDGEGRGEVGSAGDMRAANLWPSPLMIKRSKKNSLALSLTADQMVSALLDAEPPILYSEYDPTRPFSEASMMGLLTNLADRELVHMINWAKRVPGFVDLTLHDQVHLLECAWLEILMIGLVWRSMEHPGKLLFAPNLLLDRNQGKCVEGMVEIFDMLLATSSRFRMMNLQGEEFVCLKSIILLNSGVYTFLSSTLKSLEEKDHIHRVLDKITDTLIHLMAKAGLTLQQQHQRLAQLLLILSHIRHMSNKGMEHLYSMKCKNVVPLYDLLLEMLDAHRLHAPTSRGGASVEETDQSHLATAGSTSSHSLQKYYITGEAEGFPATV
Androgen receptor (Homo sapiens), sequence (P10275 whole entry, looked up): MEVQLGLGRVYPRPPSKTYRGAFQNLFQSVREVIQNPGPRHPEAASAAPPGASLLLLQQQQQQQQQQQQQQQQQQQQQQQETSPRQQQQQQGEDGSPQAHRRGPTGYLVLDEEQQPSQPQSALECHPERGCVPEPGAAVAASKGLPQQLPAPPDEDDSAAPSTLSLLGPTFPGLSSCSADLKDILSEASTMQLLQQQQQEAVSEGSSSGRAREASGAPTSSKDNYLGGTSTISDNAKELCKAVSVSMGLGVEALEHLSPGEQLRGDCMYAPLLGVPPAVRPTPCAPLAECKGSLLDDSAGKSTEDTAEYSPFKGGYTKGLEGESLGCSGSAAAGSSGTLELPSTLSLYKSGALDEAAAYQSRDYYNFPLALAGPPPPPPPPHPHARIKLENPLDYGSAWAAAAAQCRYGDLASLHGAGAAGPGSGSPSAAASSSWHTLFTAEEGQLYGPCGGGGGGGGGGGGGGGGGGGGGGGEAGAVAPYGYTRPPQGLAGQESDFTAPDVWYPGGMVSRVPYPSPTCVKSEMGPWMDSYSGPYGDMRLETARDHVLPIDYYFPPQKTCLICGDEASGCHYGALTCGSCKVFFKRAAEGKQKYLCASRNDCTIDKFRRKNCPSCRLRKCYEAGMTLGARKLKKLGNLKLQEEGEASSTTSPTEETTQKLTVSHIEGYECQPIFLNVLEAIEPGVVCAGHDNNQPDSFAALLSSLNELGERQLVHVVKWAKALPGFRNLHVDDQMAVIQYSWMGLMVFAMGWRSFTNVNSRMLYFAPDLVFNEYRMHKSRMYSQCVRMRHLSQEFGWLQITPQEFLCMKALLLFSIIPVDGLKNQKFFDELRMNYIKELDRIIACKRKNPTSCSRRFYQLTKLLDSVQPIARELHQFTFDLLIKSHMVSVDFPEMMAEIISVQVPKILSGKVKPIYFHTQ

Structure (SMILES) | Potency [1] | Potency [2] | Potency [3] | Potency [4] | Potency [5] | Potency [6] | Potency [7] | Potency [8] | Potency [9] | outcome [10] | Potency [11] | Potency [12] | outcome [13] | Potency [14] | Potency [15] | Potency [16] | Potency [17] | Potency [18] | Potency [19]
Cc1cccc(C(C)(C)C)c1O | inactive | inactive | inactive | inactive | inactive | inactive | inactive | inactive | inactive | inactive | inactive | inactive | inactive | – | – | – | – | – | –
ClC(Cl)(Cl)c1ccc(C(Cl)(Cl)Cl)cc1 | – | inactive | inactive | inactive | inactive | inactive | inactive | inactive | inactive | inactive | inactive | inactive | inactive | inactive | inactive | inactive | inactive | – | –
OCCC1CCCCN1 (configuration not stated) | inactive | inactive | inactive | inactive | inactive | inactive | inactive | inactive | inactive | – | – | inactive | inactive | – | – | inactive | inactive | – | –
O=C(O)C1CCC(C(=O)O)CC1 (configuration not stated) | – | inactive | inactive | – | inactive | inactive | inactive | inactive | inactive | inactive | inactive | inactive | inactive | inactive | – | inactive | inactive | – | –
O=[N+]([O-])c1cccc(Cl)c1Cl | – | inactive | inactive | inactive | inactive | inactive | inactive | inactive | inactive | inactive | inactive | inactive | inactive | inactive | – | inactive | – | – | –
O=C(O)Cn1c(C(=O)Nc2nc(-c3ccccc3Cl)cs2)cc2ccccc21 | inactive | – | inactive | inactive | inactive | – | inactive | inactive | inactive | – | inactive | inactive | inactive | – | inactive | inactive | – | inactive | –
C=CC(C)(CCC=C(C)C)OC(=O)c1ccccc1 (configuration not stated) | inactive | – | inactive | inactive | – | inactive | inactive | inactive | inactive | inactive | – | inactive | inactive | inactive | inactive | inactive | – | – | –
COCCO | inactive | inactive | inactive | inactive | inactive | inactive | inactive | inactive | inactive | inactive | – | inactive | inactive | inactive | – | inactive | – | – | –
C[C@@H](C1=C(CCN(C)C)Cc2ccccc21)c1ccccn1 | inactive | inactive | inactive | inactive | inactive | inactive | inactive | inactive | inactive | – | – | inactive | inactive | inactive | – | inactive | – | inactive | –
NCCCOCCOCCOCCCN | inactive | – | inactive | inactive | inactive | inactive | inactive | inactive | inactive | inactive | – | inactive | inactive | inactive | inactive | inactive | – | – | –
CCCCCCCC/C=C\CCCCCCCC(N)=O | inactive | inactive | – | inactive | inactive | inactive | inactive | inactive | inactive | inactive | inactive | inactive | inactive | – | – | inactive | – | – | inactive
CCOC(=O)CC(C)C | inactive | – | inactive | inactive | inactive | inactive | inactive | inactive | inactive | – | inactive | inactive | inactive | – | inactive | inactive | – | – | –
CCC(=O)OC(C)(C)C1CC=C(C)CC1 (configuration not stated) | inactive | – | inactive | inactive | inactive | inactive | inactive | inactive | inactive | inactive | inactive | inactive | inactive | – | inactive | inactive | inactive | – | –
Oc1ccc(Cc2ccccc2)cc1 | inactive | inactive | 36 µM (active) | 22.7 µM (active) | – | inactive | inactive | inactive | inactive | inactive | – | – | inactive | – | inactive | inactive | – | – | –
Cc1ccc(C(N)=O)cc1N | – | inactive | inactive | – | inactive | inactive | inactive | inactive | inactive | inactive | inactive | inactive | inactive | inactive | inactive | inactive | inactive | – | –
CC/C(=C\C(=N/O)C(N)=O)C(C)[N+](=O)[O-] (configuration not stated) | inactive | – | – | inactive | inactive | inactive | inactive | inactive | inactive | inactive | inactive | inactive | inactive | inactive | – | inactive | inactive | – | –
N#CCCNCCC#N | inactive | inactive | inactive | inactive | inactive | inactive | inactive | inactive | inactive | inactive | inactive | inactive | inactive | inactive | – | inactive | inactive | – | –
CC(C)NCC(O)c1cc(O)cc(O)c1 (configuration not stated) | – | inactive | inactive | inactive | inactive | inactive | inactive | inactive | inactive | inactive | inactive | inactive | inactive | inactive | inactive | inactive | – | inactive | –
CC(C)(C)c1ccc(OCC2CO2)cc1 (configuration not stated) | inactive | inactive | inactive | inactive | – | inactive | inactive | inactive | inactive | inactive | inactive | – | inactive | – | inactive | inactive | inactive | – | –
CN(C(=O)CCCOc1ccc2[nH]c(=O)ccc2c1)C1CCCCC1 | inactive | – | – | inactive | inactive | inactive | inactive | inactive | inactive | inactive | inactive | inactive | inactive | inactive | inactive | inactive | – | inactive | –
